Screening results: PubChem BioAssay, National Center for Advancing Translational Sciences (NCATS)
ELG1 genotox – qHTS screen for small molecules that induce genotoxicity in human embryonic kidney (HEK293T) cells expressing luciferase-tagged ELG1 | HEK293T ELG1-luciferase reporter, luminescence, 16 h | Potency, µM (highest dose often 46 µM), for the others: at the highest dose activity change, positive = activation, usual class: activators | 1.3% of 330,000 active; note: % of control where 0% means no effect; nearly all actives have a fitted effect of over 60% in size
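Genotoxic stress is detected as increased luminescence from luciferase-tagged ELG1 in HEK293T cells, measured with ONE-Glo after a 16 hr treatment at 37 °C.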
Rab9 promoter act – qHTS Assay for Rab9 Promoter Activators; Huh7 Rab9 promoter-luciferase reporter, luminescence, 24 h; Potency, µM (titrated, usually from 9.22 µM), inactives show at the highest dose activation, negative = inhibition, hits mostly activators; 2.8% of 320,000 active; note: % of control where 0% means no effect; nearly all actives have a fitted effect of over 60% in size
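Stable Rab9-luc Huh7, 1500 cells/well, 2 h settle; cmpd in DMSO, 24 h, 37 °C/5% CO2; luciferase reagent 10 min RT; luminescence.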
NPC1 promoter act – qHTS Assay for NPC1 Promoter Activators; Huh7 NPC1 promoter luciferase reporter, 24 h; Potency, µM (doses to about 9.22 µM), for inactives: at the top dose activation, hits mostly activators; 2.4% of 320,000 active; AID 485313, 2010; note: % of control where 0% means no effect; nearly all actives have a fitted effect of over 60% in size
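Huh7 cells stably carrying NPC1 promoter–luciferase, plated in Opti-MEM with 10% FBS for 2 h, were exposed to compound in DMSO for 24 h at 37 °C; luciferase reagent was added for 10 min and luminescence read.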
FLuc modulator – qHTS profiling assay for firefly luciferase inhibitor/activator using purifed enzyme and Km concentrations of substrates (counterscreen for miR-21 project). purified FLuc, Km substrates, luminescence inhibition. Luciferin 4-monooxygenase (Photinus pyralis), P08659. 6.9% of 360,000 active. Potency, µM (series often up to 57.5 µM), for inactives: top-dose activity change, negative = inhibition, usual class: inhibitors;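 note: plate controls were vehicle for no effect and reference inhibitor for full effect; nearly all actives have a fitted effect of over 55% in size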
Target sequence (P08659 whole entry, looked up): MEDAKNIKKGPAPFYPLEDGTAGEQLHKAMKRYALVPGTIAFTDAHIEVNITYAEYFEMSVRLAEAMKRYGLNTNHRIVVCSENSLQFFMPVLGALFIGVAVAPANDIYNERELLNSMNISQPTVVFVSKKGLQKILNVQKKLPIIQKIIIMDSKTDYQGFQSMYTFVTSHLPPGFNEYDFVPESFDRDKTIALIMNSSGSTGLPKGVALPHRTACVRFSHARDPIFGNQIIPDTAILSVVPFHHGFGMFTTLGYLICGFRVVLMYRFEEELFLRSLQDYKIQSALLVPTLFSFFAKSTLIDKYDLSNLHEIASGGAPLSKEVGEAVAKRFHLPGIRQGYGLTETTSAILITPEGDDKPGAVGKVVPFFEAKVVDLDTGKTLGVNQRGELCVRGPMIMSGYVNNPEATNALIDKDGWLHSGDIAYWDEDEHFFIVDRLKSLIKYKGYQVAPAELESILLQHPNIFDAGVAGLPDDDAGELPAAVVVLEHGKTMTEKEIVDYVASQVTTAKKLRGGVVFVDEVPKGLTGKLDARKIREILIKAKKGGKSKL
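Biochemical qHTS of compounds, final roughly 60 µM downward over six points, against 10 nM purified firefly luciferase using Km concentrations of substrates (10 uM D-luciferin, 10 uM ATP) in Tris acetate pH 7.5 buffer; luminescence output.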
KinaseGlo FLuc – Counterscreen for Luciferase (Kinase-Glo TM) Inhibition; Kinase-Glo luciferase, ATP luminescence, 8 min; Potency, µM (series often up to 38.3 µM), inactives show top-dose activity change, negative = inhibition, usual class: inhibitors; 0.28% of 200,000 active; AID 1379, 2008; note: % is set by controls: 0 for no effect and ±100 for the full control effect; nearly all actives have a fitted effect of over 60% in size
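Compounds were added to a substrate mix at pH 7.2 (50 mM imidazole, 10 uM ATP, within the enzyme's linear range), followed by Kinase-Glo detection reagent; luminescence was measured after 8 minutes at ambient temperature.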
SMN2 splice enh – qHTS Assay for Enhancers of SMN2 Splice Variant Expression. Potency, µM (series often up to 46.1 µM), inactives show at the highest dose activity change, positive = activation, most hits filed as activators. HEK293 SMN2-luciferase splicing reporter, luminescence, 30-36 h. 2.8% of 210,000 active; note: % of control where 0% means no effect; nearly all actives have a fitted effect of over 55% in size
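HEK293 cells carry an SMN2 […]–luciferase reporter in which exon 7 inclusion puts luciferase in frame. Cells were plated 10-12 h before compound addition, then incubated 30-36 h at 37C. ONE-Glo luminescence was read; sodium butyrate at 4.5 mM final served as control.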
* hit, by the source's call; [ ] = remark or other dose. In the library only some 7.3% were active in any assay of this set; here they are far more common. Calls come from the whole dose curve; as a rule, active = well fitted curve in the direction sought with a large enough effect; inconclusive = small, poorly fitted or top-dose-only effect, or another doubt; inactive = no such curve, though single readings can be large; an effect the other way counts as inactive or inconclusive. Potency is the fitted concentration of half-maximal effect.

How did COC(=O)c1ccc(NC(=O)NCCn2nnc3cc(S(=O)(=O)N(C)C)ccc32)cc1 do in these assays?
FLuc modulator: -1.7%

What do the screens show for `COc1ccc(NC(=O)C(C)n2nnc3sc(-c4ccccc4)cc3c2=O)cc1Cl` (configuration not stated)?
FLuc modulator: 6.01µM*; SMN2 splice enh: -1.1%

What do the screens show for `COc1ccccc1CNC(=O)CCCn1c(=O)c2ccccc2n(Cc2ccccc2C#N)c1=O`?
FLuc modulator: -4.6%; SMN2 splice enh: -8.1%

What do the screens show for `O=c1[nH]c(/C=C/c2ccccc2Cl)nc2ccccc12`?
ELG1 genotox: 2.06µM*; Rab9 promoter act: 0.398µM*; NPC1 promoter act: inconclusive; FLuc modulator: 0.849µM*

What do the screens show for `NC(=O)C1CC(=O)N(c2ccc(OCc3ccc(F)cc3)cc2)C1` (configuration not stated)?
ELG1 genotox: 18.3µM*; Rab9 promoter act: inconclusive; NPC1 promoter act: 2.51µM*; FLuc modulator: inconclusive

How did CCCCNC(=O)C1CCC(Cn2c(=O)c3sccc3n(Cc3ccccc3)c2=O)CC1 (configuration not stated) do in these assays?
FLuc modulator: 1.1%

Results for CC(C)(C)C1=CC(=O)C(=O)C(C(C)(C)C)=C1 ?
ELG1 genotox: -4.5%; Rab9 promoter act: -17.2%; NPC1 promoter act: -15.8%; FLuc modulator: 7.57µM*; KinaseGlo FLuc: -2.7%; SMN2 splice enh: -109.7%

Results for Cc1c(C=C2C(=O)c3ccccc3C2=O)cc(C#N)n1C ?
ELG1 genotox: -2.2%; Rab9 promoter act: -5.2%; NPC1 promoter act: -4.2%; FLuc modulator: 1.2%

How did Cc1ccc(CNC(=O)c2sc3nc4n(c(=O)c3c2C)CCCC4)cc1 do in these assays?
FLuc modulator: -11.0%

What do the screens show for `CCOC(=O)c1[nH]c(C)c(CCC(=O)Nc2cc(Cl)c(OC)cc2OC)c1C`?
FLuc modulator: -12.5%

What do the screens show for `CCc1ccc2occ(CC(=O)Nc3c(C(=O)c4ccccc4)oc4ccccc34)c2c1`?
FLuc modulator: -5.3%; SMN2 splice enh: 5.5%

Results for CC(=O)Nc1nc2cc3c(cc2s1)OCCO3 ?
ELG1 genotox: inconclusive; Rab9 promoter act: 1.41µM*; NPC1 promoter act: 1.58µM*; FLuc modulator: 7.57µM*

What do the screens show for `CCN1C(=O)c2ccccc2S(=O)(=O)c2ccc(C(=O)NCc3ccc(C)cc3)cc21`?
FLuc modulator: -4.8%; SMN2 splice enh: -2.0%

Results for Cc1ccc(C(=O)/C=C/c2cc(C#N)n(C)c2C)cc1 ?
ELG1 genotox: 9.5%; Rab9 promoter act: 13.9%; NPC1 promoter act: 12.6%; FLuc modulator: 8.49µM*

What do the screens show for `COC(=O)[C@H](CCCN=C(N)N)NC(=O)CCCc1c(-c2ccccc2)[nH]c2c(F)cc(F)cc12`?
KinaseGlo FLuc: 2.0%[39.9 µM]

How did CN1CCN(c2ncc3nc(-c4ccccc4)c(=O)n(Cc4ccc(F)cc4)c3n2)CC1 do in these assays?
KinaseGlo FLuc: -1.9%; SMN2 splice enh: 0.9%

How did Cc1ccc(N=C2NC(=O)/C(=C\c3cccs3)S2)cc1C do in these assays?
ELG1 genotox: 14.4%; Rab9 promoter act: 23.1%; NPC1 promoter act: 13.1%; FLuc modulator: inconclusive; KinaseGlo FLuc: -5.8%; SMN2 splice enh: 3.55µM*

What do the screens show for `CC(C)CCNC(=O)c1ccc(Cn2c(=O)c3cccn3c3cccnc32)cc1`?
FLuc modulator: -4.5%
